Compound activity (PubChem)
NPR2 activator = GC-B (human) receptor activation. HEK293-GC-B cells, CNP EC30, cGMP TR-FRET; 0% at EC30 CNP, 100% saturating CNP. 370,000 tested, 0.11% active. activation, % at 10 µM;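 active = activation at 10 µM reaching about 35% in either raw or pattern-adjusted values, limit read from the data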
Efflux pump inh = antifungal efflux pump inhibition, Nile Red retention; S. cerevisiae Candida pump triplex; inhibition, % at 10 µM; 330,000 tested, 0.44% active;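 active = plate passing quality check with inhibition over a set limit, or well fluorescence over plate mean plus 4 SD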;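 also: Nile Red retained in pooled yeast measured as flow cytometry median fluorescence; 0% = buffer negative control and 100% = Enniatin B positive control; higher means more Nile Red kept so more efflux inhibition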
A1 inh = inhibitors of the anti-apoptotic protein A1, read as caspase activation; 330,000 tested, 0.066% active; MEF A1-2A-BIM cells, Caspase-Glo 3/7 luminescence, 3 h; percent of clofoctol response, vehicle zero; caspase activation, % (no concentration beside the values); AID 2462;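 active = over half of replicate activation scores above 10%, or exactly half above 10 with the replicate mean above 10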
HSV augment = HSV replication enhancement; HSV replication augmentation in cells, fold increase; maximum fold increase; 220,000 tested, 0.005% active; AID 1956; in the data active = maximum fold increase above about 1.5; tested in PC3 cells
H9c2 TAG inh = inhibitors of triacylglycerol accumulation. inhibition, % at 12.5 µM. H9c2 cells, Nile Red lipid (TAG) fluorescence; cells loaded with 200 µM oleic acid. 230,000 tested, 0.66% active;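 active = pattern-corrected inhibition of lipid staining of at least 50% with the nuclear-stain viability signal not falling by more than 50%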;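 also: 0% = DMSO wells and 100% = triacsin C control wells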
NPR1 activator = GC-A (human) enzyme activation. 370,000 tested, 0.14% active. activation, % at 10 µM. AID 1671463. HEK293 GC-A cells, cGMP TR-FRET, EC30 ANP; 0% at EC30 ANP, 100% saturating ANP; in the data active = activation above about 40%
H9c2 TAG conf = confirmation of triacylglycerol accumulation inhibitors. H9c2 lipid accumulation, Nile Red fluorescence; cells loaded with 200 µM oleic acid. 990 tested, 71% active. inhibition, % at 12.5 µM. AID 651629. shares compounds with H9c2 TAG inh;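 active = mean inhibition across replicates of 40% or more; inactive = mean inhibition below 40%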;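 also: plate controls were DMSO only wells for no effect and Triacsin C treated wells for full effect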
Starred values were filed as active, the others as inactive. Rows were chosen to be rich in hits. Some 1% of all compounds tested hit in one or more screens of this group.

`CCC(C)[C@H](NC(=O)NCc1ccccn1)C(=O)OC` (some centres undefined) gave NPR2 activator 2.7, Efflux pump inh -0.3, A1 inh -0.5, HSV augment inactive and NPR1 activator 2.5.
For CC(C)N1CCCCC(NC(=O)c2cccs2)C1=O (centres undefined) the results were NPR2 activator 6.3 and NPR1 activator 4.3.
`O=c1[nH]c(C2CCN(S(=O)(=O)c3ccccc3F)CC2)nc2c1nnn2Cc1ccc(OC(F)(F)F)cc1` gave NPR2 activator -8.1, Efflux pump inh 0.0 and NPR1 activator 2.1.
CC(C)NC(=O)N[C@@H]1C[C@@H]2O[C@@H](CO)CC[C@@H]2O[C@@H]1CCc1ccc(-c2ccccc2F)cc1 was read as NPR2 activator -8.1 and NPR1 activator 15.2.
For COP(=O)(O)[C@@H](CC(C)C)NC(=O)OCc1ccccc1 the results were NPR2 activator 3.3 and NPR1 activator -0.9.
Screening COc1cccc(/C=N/NC(=O)CSc2cccc3cccnc23)c1 returned NPR2 activator 4.5, Efflux pump inh 0.2, A1 inh 1.1, HSV augment inactive, H9c2 TAG inh 61.0*, NPR1 activator 7.6 and H9c2 TAG conf 55.7*.
For CCC[C@@H](CN[C@@H](CNC)[C@H](C)CC)NCC1CCC(C(C)(C)C)CC1 (some centres undefined) the results were NPR2 activator -1.5, Efflux pump inh -0.1, A1 inh 0.2, H9c2 TAG inh 127.3*, NPR1 activator -0.1 and H9c2 TAG conf 88.8*.
Screening N#Cc1cn(-c2ccccc2)nc1-c1ccc2c(c1)OCCO2 returned NPR2 activator -2.6, Efflux pump inh 0.2, A1 inh -1.0, HSV augment inactive, H9c2 TAG inh 59.3*, NPR1 activator 2.3 and H9c2 TAG conf 10.8.
CN(Cc1ccccc1)C(=O)c1ccc(Nc2nc(C(N)Cc3ccc(C(F)(F)F)cc3)cs2)nc1 (centres undefined) was read as NPR2 activator -11.6, H9c2 TAG inh 11.3 and NPR1 activator -0.3.
For CC(=O)Nc1ccc(NC2=Nc3ccccc3N3C2=Nc2c(c(C)nn2-c2ccccc2)C3c2ccccc2)cc1 (centres undefined) the results were NPR2 activator -7.8, Efflux pump inh 0.2, A1 inh -0.6, HSV augment inactive, H9c2 TAG inh 54.1*, NPR1 activator -6.1 and H9c2 TAG conf 43.4*.
For Cc1cc(N2CCN(Cc3cn(C)nc3-c3cccc(Cl)c3)CC2)cc(C)n1 the results were NPR2 activator -3.0, Efflux pump inh -0.1, A1 inh 0.5, HSV augment inactive, H9c2 TAG inh 71.0*, NPR1 activator 0.0 and H9c2 TAG conf 77.0*.
`O=C(Nc1ccc2ccccc2c1)[C@@H]1C[C@H]1[C@@H](NP(=O)(c1ccccc1)c1ccccc1)c1ccccc1` gave NPR2 activator -15.5, Efflux pump inh 0.0, A1 inh 0.7, HSV augment inactive, H9c2 TAG inh 52.1*, NPR1 activator -18.7 and H9c2 TAG conf 33.6.
O=C1NC(Cc2ccc(O)cc2)c2nc3ccc(Cl)cc3c(=O)n2-c2cc3ccccc3cc21 (centres undefined) was read as NPR2 activator 56.6*, H9c2 TAG inh 63.9*, NPR1 activator -0.7 and H9c2 TAG conf 60.1*.
Screening Cc1ccccc1NC(=O)CN1C(=O)NC2(CCc3ccccc32)C1=O (centres undefined) returned NPR2 activator 5.2, Efflux pump inh 0.2, A1 inh 0.6, H9c2 TAG inh -20.9 and NPR1 activator 0.9.
`CCOC(=O)C1=C(C)N(C[C@@H]2CC[C@@H](Cc3ccc(-c4ccccc4)cc3)O2)C(=O)NC1c1cccc2ccccc12` (some centres undefined) gave NPR2 activator 1.5, Efflux pump inh 0.9, H9c2 TAG inh 78.0*, NPR1 activator -0.6 and H9c2 TAG conf 78.4*.
For O=C(CSc1cccc2cccnc12)Nc1ccc(S(=O)(=O)N2CCOCC2)cc1 the results were NPR2 activator 4.4, Efflux pump inh 0.0, A1 inh -1.4, HSV augment inactive, H9c2 TAG inh 72.4*, NPR1 activator 6.8 and H9c2 TAG conf 56.7*.
For O=C(OCc1cn(Cc2ccccc2F)nn1)N1CCOCC1 the results were NPR2 activator 2.5 and NPR1 activator 2.9.
